Common to all, as to experiment: NCI-60 one-dose screen, 48 h (100 = growth as untreated, 0 = no growth, -100 = all killed)
One test has as its system K-562 leukemia. To be noted: 10 µM unless noted.
The subject of another test is MALME-3M melanoma. The settings on record: 10 µM unless noted.
For another test, the system named is MDA-MB-231 breast. To be noted: 10 µM unless noted.
The next test has as its system RXF 393 renal. The settings on record: 10 µM unless noted.
The next test relates to SF-268 CNS. The settings on record: 10 µM unless noted.
Another test deals with SF-295 CNS. The settings on record: 10 µM unless noted.
The subject of another test is SF-539 CNS. The settings on record: 10 µM unless noted.
Another test deals with M14 melanoma. The settings on record: 10 µM unless noted.
In the next test the test system is HCT-15 colon. The settings on record: 10 µM unless noted.
In another test the test system is HT29 colon. To be noted: 10 µM unless noted.
The next test deals with SNB-75 CNS. The settings on record: 10 µM unless noted.
A further test concerns SNB-19 CNS. The settings on record: 10 µM unless noted.
Another test has as its system U251 CNS. To be noted: 10 µM unless noted.
The subject of a further test is PC-3 prostate. To be noted: 10 µM unless noted.
The test system of a further test is SK-MEL-5 melanoma. To be noted: 10 µM unless noted.
The test system of the next test is LOX IMVI melanoma. The settings on record: 10 µM unless noted.
The test system of another test is SK-MEL-28 melanoma. To be noted: 10 µM unless noted.
Another test deals with SK-MEL-2 melanoma. The settings on record: 10 µM unless noted.
The next test has as its system UACC-62 melanoma.
Another test has as its system UACC-257 melanoma. The settings on record: 10 µM unless noted.

Values joined by “and” are separate entries in the source; they are usually repeats but may differ in a detail not shown here. Equal entries are not always repeated. The panel holds about 83,000 compounds, 20% with a hit somewhere; the sample as a whole holds those more often.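 Activity criterion: percent growth below 10, measured after cells in 96-well plates were exposed to a single compound concentration for 48 hours.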 A number with no mark means an inactive call. Active and inactive are the calls of the source.

As to `N#Cc1cnc2cc(OC[C@H](O)CO)c(NC(=O)CC3CSSC3)cc2c1Nc1ccc(OCc2cccc(F)c2)c(Cl)c1`, the growth is -100% (active) in the test on K-562 leukemia; -67% (active) in the test on MALME-3M melanoma; -54.9% (active) in the test with MDA-MB-231 breast; -86.1% (active) in the test on RXF 393 renal; -56.3% (active) with SF-268 CNS; -82.1% (active) in the test on SF-295 CNS. Besides, the growth is -85.8% (active) with SF-539 CNS; -66.8% (active) in the test with M14 melanoma; 27.3% in the test on HCT-15 colon; -77.8% (active) in the test on HT29 colon; -92.3% (active) in the test with SNB-75 CNS; -64.6% (active) in the test with SNB-19 CNS. The growth in the test with U251 CNS was -69.2% (active); in the test with PC-3 prostate, -100% (active); with SK-MEL-5 melanoma, -95.9% (active); in the test with LOX IMVI melanoma it was -86.3% (active); in the test on SK-MEL-28 melanoma, -84.6% (active); in the test with SK-MEL-2 melanoma, -70.6% (active).

Take `COc1cc2c(cc1OCCCOc1ccc(-c3cc4ccccc4c4ccccc34)cc1)N=C[C@@H]1CCCN1C2=O`: the growth with K-562 leukemia was 10.5%; with MALME-3M melanoma, -57.9% (active); with MDA-MB-231 breast it was -71.2% (active); in the test on RXF 393 renal, -49.6% (active); in the test on SF-268 CNS, -61.2% (active); in the test on SF-295 CNS it was -64.6% (active). In addition, the growth was -57.6% (active) with SF-539 CNS; -34.2% (active) with M14 melanoma; -64% (active) in the test with HCT-15 colon; -46.6% (active) in the test with HT29 colon; -78% (active) with SNB-75 CNS; -46.8% (active) in the test on SNB-19 CNS. Moreover, the growth is -79.3% (active) in the test on U251 CNS; -80.2% (active) in the test with SK-MEL-5 melanoma; -83.6% (active) in the test with UACC-62 melanoma (10 µM unless noted); -62.1% (active) in the test with LOX IMVI melanoma; -62.2% (active) in the test on SK-MEL-28 melanoma; -78.8% (active) in the test on SK-MEL-2 melanoma.

`ClC1=C(Cl)C(Cl)=C(Cl)C1=Cc1ccc(Cl)cc1`: the growth in the test on K-562 leukemia is -0.422% (active); in the test on MALME-3M melanoma, -2.75% (active); in the test with MDA-MB-231 breast, 14.3%; in the test on RXF 393 renal it was 20.5%; in the test with SF-268 CNS, -69.3% (active); with SF-295 CNS, 34.2%. For the same molecule, the growth was 91.2% in the test with SF-539 CNS; -47.6% (active) in the test on M14 melanoma; -30.1% (active) with HT29 colon; 97.5% with SNB-75 CNS; 76.4% in the test with SNB-19 CNS; -36.1% (active) in the test on PC-3 prostate. Moreover, the growth was 100% with SK-MEL-5 melanoma; 58.6% with UACC-62 melanoma (10 µM unless noted); -85.5% (active) in the test on LOX IMVI melanoma; 116% in the test with SK-MEL-28 melanoma; 99.7% in the test with SK-MEL-2 melanoma.

As for `COC(=O)[C@]12CC[C@@H](C)[C@H](C)[C@@H]1C1=CC[C@@H]3[C@@]4(C)C=C(O)C(=O)[C@@]5(C)COC(=C54)C[C@@]3(C)[C@]1(C)CC2`, the growth with K-562 leukemia is -97.8% (active); with MALME-3M melanoma, -59% (active); with MDA-MB-231 breast it was -52.7% (active); with RXF 393 renal it was -82.4% (active); in the test with SF-268 CNS, -45.3% (active); in the test on SF-295 CNS, -57.4% (active). In addition, the growth was -91.4% (active) with SF-539 CNS; -63.2% (active) in the test with M14 melanoma; -82.3% (active) in the test on HCT-15 colon; -70.6% (active) in the test with HT29 colon; 12.7% with SNB-75 CNS; -26.5% (active) with SNB-19 CNS. Further, the growth was -74.9% (active) in the test with U251 CNS; -71.2% (active) in the test on PC-3 prostate; -98.1% (active) with SK-MEL-5 melanoma; -98.8% (active) in the test with LOX IMVI melanoma; -56.9% (active) in the test with SK-MEL-28 melanoma; -62.8% (active) in the test on SK-MEL-2 melanoma.

`O=C(/C=C/c1cc2ccccc2[nH]c1=O)c1ccc(Cl)cc1`: the growth in the test with K-562 leukemia is 17.1%; in the test on MALME-3M melanoma, 46.4%; in the test with MDA-MB-231 breast, 32.2%; in the test on RXF 393 renal, 12.9%; in the test on SF-268 CNS, 30.7%; in the test on SF-295 CNS, 42.7%. For the same molecule, the growth with UACC-257 melanoma was 45.3%; in the test with M14 melanoma it was 44.7%; in the test on HCT-15 colon, 41.6%; in the test with HT29 colon it was 6.1% (active); in the test with SNB-75 CNS, 16.8%; with SNB-19 CNS it was 47.6%. Besides, the growth with U251 CNS is 24.8%; in the test on SK-MEL-5 melanoma, 56.2%; in the test on UACC-62 melanoma (10 µM unless noted), 31.4%; in the test with LOX IMVI melanoma, -69.2% (active); in the test with SK-MEL-28 melanoma it was 80.1%; with SK-MEL-2 melanoma, 18.8%.

Turning to `c1ccc2c(c1)[nH]c1c2cc[n+]2cc3c(cc12)CCCC3`, the growth in the test with K-562 leukemia was 16.9%; in the test on MALME-3M melanoma, 3.13% (active); in the test with MDA-MB-231 breast, 31.4%; with RXF 393 renal it was 76.8%; with SF-268 CNS, 23%; in the test with SF-539 CNS, 37.6%. The growth was 38.4% with UACC-257 melanoma; 19.7% with M14 melanoma; 96.9% in the test on HCT-15 colon; 18.5% in the test on HT29 colon; 77.3% in the test with SNB-75 CNS; 35.1% in the test on SNB-19 CNS. In addition, the growth is 16.3% in the test with U251 CNS; 22.8% in the test on PC-3 prostate; 18.3% in the test with SK-MEL-5 melanoma; 29.6% in the test with UACC-62 melanoma (10 µM); -23.2% (active) and -48.3% (active) with UACC-62 melanoma (100 µM); 19.5% in the test on LOX IMVI melanoma. For the same molecule, the growth in the test with SK-MEL-28 melanoma is 32.7%; with SK-MEL-2 melanoma, -8.25% (active).

In the case of `C=CCCCCCCCCC(=O)[O][Sn]([CH2]CCC)([CH2]CCC)[CH2]CCC`, the growth in the test on K-562 leukemia is -16.8% (active); in the test on MALME-3M melanoma, -79.8% (active); in the test with MDA-MB-231 breast, -81.7% (active); in the test with RXF 393 renal, -97.3% (active); with SF-268 CNS, -97.3% (active); with SF-295 CNS, -85.4% (active). For the same molecule, the growth with SF-539 CNS is -84.1% (active); with M14 melanoma it was -91.1% (active); in the test on HCT-15 colon it was -73.3% (active); with HT29 colon, -76.3% (active); with SNB-75 CNS it was -98.2% (active); in the test on SNB-19 CNS, -79.2% (active). The growth in the test on U251 CNS is -74% (active); in the test with PC-3 prostate it was -93.5% (active); with UACC-62 melanoma (10 µM unless noted), -90.4% (active); in the test on LOX IMVI melanoma, -90.9% (active); with SK-MEL-28 melanoma, -93.5% (active); in the test on SK-MEL-2 melanoma, -71.2% (active).

For `CSc1ccc2c(c1)N(CCC1CCCCN1C)c1ccccc1S2` (centres undefined), the growth was 1.49% (active) in the test with K-562 leukemia; 72.8% with MALME-3M melanoma; 46.3% in the test with MDA-MB-231 breast; 26.7% in the test with RXF 393 renal; 54.5% in the test with SF-268 CNS; 58.4% in the test on SF-295 CNS. Besides, the growth was 32.8% in the test on UACC-257 melanoma; -57.9% (active) in the test on M14 melanoma; 21.6% with HT29 colon; 34.5% with SNB-75 CNS; 75.3% in the test on SNB-19 CNS; 34.3% in the test with U251 CNS. For the same molecule, the growth with PC-3 prostate is 34.1%; in the test on SK-MEL-5 melanoma, 23.7%; in the test on LOX IMVI melanoma, 23.5%; with SK-MEL-28 melanoma it was 81.7%; in the test on SK-MEL-2 melanoma, 88.6%.

(Values after PubChem BioAssay (NCI).)
